Sampled rows, rich in hits. Any-hit rate of the full collection: about 10%.
G9a inh – G9a (human) methyltransferase inhibition | 8.8% of 350,000 active | Potency, µM (titrated, usually from 102 µM), without a hit: at the highest dose activity, negative = inhibition, usual class: inhibitors | G9a H3K9 monomethylation, AlphaScreen, 2 h | Q96KQ7; further: on the % scale 0 is the no-effect control and ±100 the full control effect; nearly all actives have a fitted effect of over 75% in size
Target sequence (Q96KQ7 913-1193 limits assumed): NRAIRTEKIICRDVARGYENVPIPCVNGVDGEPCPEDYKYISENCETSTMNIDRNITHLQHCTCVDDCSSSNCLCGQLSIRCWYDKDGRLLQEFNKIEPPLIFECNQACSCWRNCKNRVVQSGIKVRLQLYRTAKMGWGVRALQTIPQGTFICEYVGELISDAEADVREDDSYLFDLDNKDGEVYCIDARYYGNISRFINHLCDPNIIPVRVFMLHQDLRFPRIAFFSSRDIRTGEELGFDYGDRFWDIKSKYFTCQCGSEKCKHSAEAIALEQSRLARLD
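Signal arises when biotinylated H3K9 peptide, once monomethylated, bridges streptavidin donor and antibody-captured acceptor beads. Enzyme at 20 nM was preincubated 15 min with test compounds; peptide 500 nM and SAM 20 uM then reacted for 2 h.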
HP1b binding inh – blocks HP1-beta chromodomain binding to methylated histone tails. P83916. AlphaScreen HP1-beta / biotin-H3K9me3 peptide binding. Potency, µM (series often up to 114 µM), without a hit: top-dose activity change, negative = inhibition, usual class: inhibitors. 0.56% of 390,000 active. AID 540317; further: nearly all actives have a fitted effect of over 70% in size
Target sequence (P83916 whole entry, looked up): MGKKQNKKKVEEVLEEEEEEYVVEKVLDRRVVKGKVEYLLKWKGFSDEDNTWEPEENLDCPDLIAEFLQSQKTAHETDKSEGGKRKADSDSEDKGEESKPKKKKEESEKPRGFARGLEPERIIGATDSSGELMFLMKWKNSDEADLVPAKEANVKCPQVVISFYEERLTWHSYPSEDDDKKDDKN
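HP1-beta protein (50 nM final) preincubated 30 min at room temperature with biotinylated H3(1-18)K9me3 peptide (50 nM) in PBS pH 7.4, 0.01% Tween-20, then compound added for 30 min. AlphaScreen streptavidin donor/nickel chelate acceptor beads (10 ug/mL final), 30 min dark, luminescence read.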
JMJD2A Tudor inh – blocks the human JMJD2A Tudor domain. AlphaScreen JMJD2A-Tudor / H3K4me3 peptide binding. Potency, µM (top dose mostly 114 µM), for the others: top-dose activity change, negative = inhibition, most hits filed as inhibitors. 4.4% of 390,000 active; further: on the % scale 0 is the no-effect control and ±100 the full control effect; nearly all actives have a fitted effect of over 50% in size
BAZ2B block – inhibitors of human BAZ2B bromodomain | 4.4% of 360,000 active | AID 504333 | Potency, µM (top dose mostly 114 µM), without a hit: at the highest dose activity change, negative = inhibition, most hits filed as inhibitors | Q9UIF8 | AlphaScreen BAZ2B-H3K14Ac peptide displacement; further: on the % scale 0 is the no-effect control and ±100 the full control effect; nearly all actives have a fitted effect of over 60% in size
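Compounds, titrated to a top concentration of 110 uM, were incubated 30 min at room temperature with preformed BAZ2B/acetyl-K14 H3 peptide complex (50 nM each). Proximity signal was measured by AlphaScreen after 20 min with beads.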
GLS inhibitor – glutaminase GLS (human) inhibition; GLS enzymatic activity, qHTS titration; Potency, µM (doses to about 45.5 µM), for inactives: at the top dose activity change, negative = inhibition, actives largely listed as inhibitors; 0.21% of 410,000 active; further: on the % scale 0 is the no-effect control and ±100 the full control effect
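Compounds were pin-transferred onto hKGA, after which L-glutamine (1 mM solution) and a detection mix of glutamate oxidase, HRP and Amplex Red were added. Initial and 30 min RT fluorescence reads were collected.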
Active calls of the source: *; ? = inconclusive; / = no result shown; [ ] = dose if it differs, or a comment. The call rests on the fitted dose curve; in most records, active means well fitted curve in the direction sought with a large enough effect; inconclusive means small, poorly fitted or top-dose-only effect, or another doubt; inactive means no such curve, though single readings can be large; an effect the other way counts as inactive or inconclusive. Potency means the concentration at half of the fitted maximal effect.

SMILES	G9a inh	HP1b binding inh	JMJD2A Tudor inh	BAZ2B block	GLS inhibitor
Cc1ccc(Cn2nnc3c(=O)[nH]c(C4CCCN(C(=O)Nc5ccc(F)cc5)C4)nc32)cc1 (centres undefined)	-19%	45%	1%	-3%	1%
CCOc1ccc(C(=O)C[n+]2ccc(C(=O)NCc3ccccc3)cc2)cc1	/	23%	-20%	-3%	-8%
Cc1nc(N2CCCCC2)sc1C(=O)c1ccc(SCCO)c([N+](=O)[O-])c1	40µM*	?	13µM*	40µM*	?
Cc1ccc(N2C(=O)CC(Sc3nc4ccccc4o3)C2=O)cc1Cl (centres undefined)	11µM*	75%	?	5%	6%
Cc1ccc(S(=O)(=O)Nc2ccc(C(=O)Nc3ccncc3)cc2)cc1	?	25%	-11%	-29%	1%
S=C(Nc1ccccc1)N1N=C(c2cccs2)CC1c1cccs1 (centres undefined)	/	-15%	20µM*	-16%	?
O=C(COC(=O)C1CCCCC1)Nc1ccc(N2CCCCC2)cc1	11µM*	?	?	?	28%
Cc1nn(CCC(=O)NCc2ccc(N(C)C)cc2)c(=O)c2nn(-c3ccccc3)c(C)c12	45µM*	43%	-25%	-13%	32%
COc1ccc(C(=O)Nc2ccc(S(=O)(=O)N3CCN(C)CC3)cc2)cc1[N+](=O)[O-]	1%[59 µM]	19%	-7%	-25%	-2%
O=C(NCc1nc2ccccc2[nH]1)C1=C[C@@H](c2ccccc2)C[C@@H](OCc2ccc(CO)cc2)O1	10%[12.7 µM]	35%	-22%	-25%	1%
Cc1ccc(C(C)C)c(OCC(=O)NN=C(CCl)CCl)c1	/	/	/	56µM*	/
CC(=O)c1ccc(N2CCN(c3ccc(S(=O)(=O)NCCCN(C)C)cc3[N+](=O)[O-])CC2)cc1	?	-6%	?	/	2%
CC1Cc2ccccc2N1C(=O)COC(=O)CCc1nc2ccccc2c(=O)[nH]1 (centres undefined)	-29%	-17%	5.6µM*	-21%	?
CC(C)(C)NC(=O)Nc1ccc(F)c(Cl)c1	6%[59 µM]	40%	9%	-4%	-7%
COc1ccc(C(NCC(=O)NC(C)c2ccc(Cl)cc2)c2ccccc2)cc1 (centres undefined)	6%[2.33 µM]	?	25µM*	79µM*	15%
CCc1ccc(NC(=O)CSc2nnc(CNC(=O)c3c(F)cccc3Cl)o2)cc1	10%[12.7 µM]	35%	-15%	-6%	-3%
O=C(COC(=O)Cc1ccsc1)Nc1ccccc1	-22%	29%	2%	-4%	1%
CN(C)c1ccc(C(CNS(=O)(=O)c2ccc(Cl)cc2)N2CCCC2)cc1 (centres undefined)	?	?	50µM*	32µM*	18%
CCOC(=O)C1=C(N)OC2=C(C(=O)CC(C)(C)C2)C1c1ccco1 (centres undefined)	22µM*	10%	56µM*	-19%	5%
CSCC[C@H](NC(=O)c1cccs1)c1nnc2ccccn12	-1%	46%	17%	-18%	-4%
O=C(c1ccccc1)N1CCCOC1c1ccccc1 (centres undefined)	25µM*	25%	-8%	/	12%
O=C(Oc1ccccc1C(=O)N1CCOCC1)c1ccc(Br)cc1	-17%[59 µM]	20%	-10%	8%	14%
O=C(Nc1nnc(C2CC2)o1)c1ccc(S(=O)(=O)N2CCCCC2)cc1	17%	46%	?	56µM*	0%
CC(C)C[C@@H](CN1CCC[C@H]1CN1C(=O)C(=O)NC[C@@H]1Cc1ccc(O)cc1)N1C[C@H](Cc2ccccc2)N(CCc2ccccc2)C(=O)C1=O	/	/	/	/	28%
CCN1CCN(c2cc(C)c3cc(NC(=S)N(CC)CC)ccc3n2)CC1	35µM*	1%[57 µM]	?	?	57%
CN1CCN(C(=O)NC2CCCCC2)CC1	8.9µM*	?	8.9µM*	50µM*	6%
Cc1ccc(S(=O)(=O)N2CCCC2C(=O)OCc2ccccc2)cc1 (centres undefined)	14%[59 µM]	79%	26%	25%	-3%
CC(=O)c1cccc(NC(=S)NC(=O)c2ccccc2)c1	?	19%	-17%	-31%	15%
c1ccc(-c2nn3c(-c4ccco4)nnc3s2)nc1	40µM*	60%	-12%	-38%	-9%
